TDP-43 rescue = TDP-43 toxicity inhibition in yeast; yeast TDP-43 toxicity rescue, BacTiter-Glo growth, 24 h; 0.45% of 45,000 active; Potency, µM (doses to about 46.1 µM), most hits filed as activators; AID 1347073; active = well fitted activation curve with a large enough effect; also: 0% is about no effect; nearly all actives have a fitted effect of over 55% in size
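TDP-43-expressing yeast, pregrown in raffinose, seeded at OD600 0.02 in galactose medium with compound for 24 hr at 30 deg C. Growth read by BacTiter-Glo luminescence, so rescue of toxicity appears as activation.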
* = called active by the depositor; i = inactive. Shown is part of a subset that was picked to be rich in hits. Potency is read from the fitted curve at half-maximal effect.

SMILES | TDP-43 rescue
COc1ccc(-c2nc3c4cnn(-c5ccccc5F)c4ncn3n2)cc1 | i
Cc1onc(-c2ccccc2)c1C(=O)Nc1nncs1 | i
Cc1ccccc1NC(=O)NC1(C(=O)NCC2CCCO2)CCCCC1 (centres undefined) | i
COc1ccc2c(c1)[nH]c1c(=O)n(CCN3CCOCC3)cnc12 | i
O=C(Nc1ccc(N2CCOCC2)cc1)c1ccc(Br)o1 | i
CCCS(=O)(=O)NC(=O)C1(C)CCCN(C(=O)c2ccco2)C1 (centres undefined) | i
CN1CCN(C(=O)c2cccc(NS(=O)(=O)c3ccc(Br)cc3)c2)CC1 | i
CC(NS(=O)(=O)c1ccc2c(c1)OCCO2)c1ccccc1 (centres undefined) | i
O=C(Nc1ccc(F)c(Cl)c1)N1CCN(C(=O)c2nsc3ccccc23)CC1 | i
COc1ccc(N2CC(C(=O)N3CCN(c4ccccc4F)CC3)CC2=O)cc1 (centres undefined) | i
CC(C)CNC(=O)c1c(F)c(F)c(F)c(F)c1F | i
CCCN(CC(=O)Nc1ccccc1Br)CC(=O)Nc1ccc(F)c(F)c1F | 11µM*
CCCNS(=O)(=O)c1ccc(CCC(=O)Nc2ccc3c(c2)OCCO3)cc1 | i
CC(=O)N1CCN(c2ccc(NC(=O)c3cccc(Cl)c3)cc2)CC1 | i
CC(=O)N1c2ccc3ccccc3c2C(C)CC12CCCCC2 (centres undefined) | 14µM*
CC1Cc2ccccc2N1C(=O)COC(=O)c1c2c(nc3ccccc13)CCCCC2 (centres undefined) | 14µM*
CC(=O)Nc1cccc(OCC(=O)NC(C)c2ccc3ccccc3c2)c1 (centres undefined) | i
CN(CC1COc2ccccc2O1)C(=S)Nc1ccccc1F (centres undefined) | 11µM*
COc1ccc(NC(=O)CC2Oc3ccccc3NC2=O)c(OC)c1 (centres undefined) | i
O=C(CCS(=O)(=O)c1ccccc1)Nc1ccc(S(=O)(=O)Nc2nccs2)cc1 | i
CC(C)C1NC(C(=O)O)Cc2c1[nH]c1ccccc21 (centres undefined) | i
CC(=O)c1sc(NC(=O)COc2ccc(Cl)cc2C)nc1C | i
CCCN(CC(=O)Nc1ccc(F)c(F)c1F)C(=O)c1ccc2c(c1)NC(=O)CS2 | i
COc1ccc(-n2nc(C(=O)NCC(=O)N3CCC(C)CC3)c3ccccc3c2=O)cc1Cl | 18µM*
Cc1cc(C)c(C)c(S(=O)(=O)Nc2ccccc2C(=O)NN2CCOCC2)c1C | i
SMILES | TDP-43 rescue
Cc1cc(Cl)ccc1OC(C)C(=O)Nc1ccc([N+](=O)[O-])cn1 (centres undefined) | 22µM*
Oc1ccc(N2CCN(c3ccnc4cc(Cl)ccc34)CC2)cc1 | i
Cc1nc(N2CCCCC2)c2c(C)c(C(=O)Nc3ccccc3C(F)(F)F)sc2n1 | 18µM*
O=C(c1ccco1)N1CCN(Cc2cccc3ccccc23)CC1 | i
COc1cccc(C(=O)OCC(=O)Nc2ccc3c(c2)OCCO3)c1 | i
O=C(NCCc1c[nH]c2ccccc12)c1cnccn1 | i
O=C(O)CCCn1cc(NC(=O)COc2cc(F)ccc2[N+](=O)[O-])cn1 | i
COc1ccc(NC(=O)c2cc(C3CCCCN3S(=O)(=O)c3c(C)noc3C)on2)c(C)c1 (centres undefined) | i
O=C(Nc1ccc(C(F)(F)F)cc1)N1CCC(N2CCCCC2)CC1 | i
COc1ccc2[nH]cc(CCNC(=O)c3ccccc3Cl)c2c1 | i
CC1CCCN(CC(=O)NNC(=O)COc2ccc(Br)cc2)C1 (centres undefined) | i
COc1cccc(CN2CCC(Oc3ccc(C(=O)N4CCCCC4)cc3)CC2)c1O | i
Cc1ccc(NC(=O)CC2(CC(=O)O)CCCC2)c(C)c1 | i
COc1ccccc1/C=N/NC(=O)c1c(-c2ccccc2)noc1C | i
O=C(Nc1cccc(OC(F)(F)F)c1)C1Cc2c(-c3ccco3)ccnc2O1 (centres undefined) | i
Cc1onc(-c2ccccc2)c1C(=O)N1CCC(C)(C(=O)O)C1 (centres undefined) | i
CCOC(=O)c1ccc(N2C(=O)CC(N3CCN(Cc4ccccc4)CC3)C2=O)cc1 (centres undefined) | i
Cc1nc(NC(=O)c2ccco2)sc1C(=O)O | i
O=C(Nc1noc2ccccc12)c1ccc(F)cc1 | i
COc1cccc(N2CCN(C(=O)Nc3ccccc3Cl)CC2)c1 | i
COc1ccc(Cl)cc1S(=O)(=O)N1CCCC(C(=O)N2CCOCC2)C1 (centres undefined) | i
CC1=CS(=O)(=O)CC1SC(=S)N(C)C1CCS(=O)(=O)C1 (centres undefined) | i
O/N=C/c1ccc(OCc2ccccc2)c(Br)c1 | 11µM*
CCc1sc(C(=O)Nc2ccc3nc(C)sc3c2)cc1C | 11µM*
COc1ccc(NC(=O)c2cccc3c(-c4cccnc4)coc23)cc1 | 10µM*
SMILES | TDP-43 rescue
N/C(=N\OC(=O)c1ccc(Cl)cc1[N+](=O)[O-])c1cccnc1 | i
Cc1nn2c(-c3cccc(NC(=O)c4ccccc4)c3)nnc2c2ccccc12 | i
CC(=O)c1cc(C#N)c(N(C)Cc2ccccc2)nc1C | i
Cc1cc2nc(-c3cccc(NC(=O)c4cccc5ccccc45)c3)oc2cc1C | i
COc1ccc(CCNC(=O)CN(c2ccc(OC)c(OC)c2)S(=O)(=O)c2ccc(C)cc2)cc1 | i
CCc1ccc2c(c1)NC(=O)C2(C)Cc1ccc(Cl)cc1 (centres undefined) | i
Cc1ccc(CC(=O)NC2CCCc3ccccc32)cc1C (centres undefined) | i
CCCC(C)(C)C(=O)N1CCC1(C)C(=O)NS(=O)(=O)c1cccc(Cl)c1 (centres undefined) | i
CN(C)C(CNc1ncnc2sccc12)c1ccccc1 (centres undefined) | i
C#Cc1cccc(Nc2nc(NCc3ccccc3OC)nc3ccsc23)c1 | i
COc1ccc2c(c1)[nH]c1c(Cl)ncnc12 | 14µM*
Cc1onc(-c2ccccc2)c1C(=O)N1CCN(S(=O)(=O)c2ccccc2Br)CC1 | i
CC1CCN(C2CC(=O)N(c3ccccc3)C2=O)CC1 (centres undefined) | i
Cc1cccc(N2CCN(C(=O)/C=C/c3cccs3)CC2)c1C | 14µM*
COc1ccccc1N1CCN(c2cnccn2)CC1 | i
CCCNC(=O)COC(=O)c1c2c(nc3ccccc13)CCC2 | i
COC(=O)c1ccc(CNC(=O)C(C)N=C2NS(=O)(=O)c3ccccc32)cc1 (centres undefined) | i
CC(C)Cc1nnc(NC(=O)c2cc3c(s2)CCC3)s1 | i
COc1ccccc1C1CC(c2cccs2)=NN1C(=O)CCC(=O)O (centres undefined) | i
Cc1ccc(C2CC(c3cccs3)=NN2C(=O)CCl)cc1 (centres undefined) | 13µM*
O=C(NCCc1ccccc1)c1ccc(-c2cccnc2)c2ccoc12 | i
COCCNC(=S)N/N=C(\C)c1cc2ccccc2o1 | 13µM*
CC(C)(C)C1CCc2c(sc(NC(=O)C3c4ccccc4Oc4ccccc43)c2C(N)=O)C1 (centres undefined) | i
Cc1nc(N2CCN(C)CC2)c2c(C)c(C(=O)Nc3ccc(F)cc3)sc2n1 | i
CCS(=O)(=O)c1ncc(Cl)c(C(=O)N2CCN(c3ccc(OC)cc3)CC2)n1 | i
CSc1ccc(CN2CCC(C)(Oc3cccc(F)c3)C2)cc1 (centres undefined) | i
Cc1cc(NC(=O)CSc2nc3ccccc3cc2C#N)no1 | i
COc1cccc(/C=N/NC(=O)c2nc(-c3ccccc3)cc(-c3ccccc3)n2)c1O | 13µM*
O=C(Cn1ccc([N+](=O)[O-])n1)Nc1nc2ccccc2s1 | i

Bioassay records: PubChem BioAssay, National Center for Advancing Translational Sciences (NCATS)
